# Reference: PubChem BioAssay (EPA / NIEHS)
# Active and inactive are the calls of the source. The calls were made as follows: active = hit-call score of the fitted dose curve at least 0.9, where 1 is the maximum; inactive = score below 0.9.
# Tests used:
# [1] = target: CCAAT/enhancer-binding protein beta (Homo sapiens) (UniProt P17676); experiment: ATG_C_EBP_CIS: Attagene CIS-FACTORIAL HepG2 Assay for human CCAAT/Enhancer Binding Protein (C/EBP) beta (AID 2282927); settings: HepG2 Attagene cis-factorial transcription factor reporter; actives raise or lower the signal
# Outline: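 Chemical-treated HepG2 cells (24 h) bearing cis-regulated reporter constructs were processed for total RNA, then reverse transcription, PCR amplification, fluorescent primer extension and fragment analysis; gain- and loss-of-signal were fitted against DMSO.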
# [2] = ATG_CMV_CIS: Attagene CIS-FACTORIAL HepG2 Assay for human CMV (Internal Marker) (AID 2282928); settings: HepG2 CMV promoter reporter, transcription factor profiling; actives raise or lower the signal;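 also: endpoint acts as a background internal control marker rather than a target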
# Outline: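 Fluorescence intensity of RT-PCR-derived reporter fragments, resolved by capillary electrophoresis, gives the signal. HepG2 liver cells bearing transfected cis-element reporters were treated 24 h; activity in either direction was fit relative to DMSO-treated controls.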
# [3] = ATG_AP_1_CIS: Attagene CIS-FACTORIAL HepG2 Assay for human Activator Protein 1 (AP-1) (AID 2282931); settings: HepG2 Attagene cis-factorial AP-1 reporter mRNA; actives raise or lower the signal
# Outline: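 HepG2 cells transiently transfected with cis-element-driven reporter transcription units, dosed for 24 hours. Reporter mRNA measured by RT-PCR, 6-FAM labelling, HpaI digestion and capillary electrophoresis. Bidirectional fitting against DMSO baseline.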
# [4] = ATG_AP_2_CIS: Attagene CIS-FACTORIAL HepG2 Assay for human Activator Protein 2 (AP-2) (AID 2282932); settings: HepG2 AP-2 cis-reporter, Attagene transcription factor profiling; actives raise or lower the signal
# Outline: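 Cells (HepG2) transfected with promoter-driven reporter constructs, treated 24 h. Total RNA reverse-transcribed, reporter cDNA PCR-amplified, FAM-labelled by primer extension, digested, resolved by capillary electrophoresis. Activity fitted both directions versus DMSO.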
# [5] = ATG_BRE_CIS: Attagene CIS-FACTORIAL HepG2 Assay for human Bone Morphogenetic Protein (BMP) Response Element (BRE) (AID 2282933); settings: HepG2 BMP response element reporter, Attagene transcription factor profiling; actives raise or lower the signal
# Outline: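 Endogenous transcription factor activity at a BMP response element was monitored in transfected HepG2 cells 24 h after dosing. Fluorescent RT-PCR products were resolved by capillary electrophoresis, and activity was fitted in both directions versus DMSO.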
# [6] = ATG_E_Box_CIS: Attagene CIS-FACTORIAL HepG2 Assay for human Enhancer Box (E-box) (AID 2282936); settings: HepG2 E-box cis-reporter transcription, actives raise or lower the signal
# Outline: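 Endogenous transcription factor activity was sensed in human HepG2 liver cells through transfected cis-promoter reporter units. After 24 h of dosing, total RNA was reverse-transcribed and reporter cDNA resolved by capillary electrophoresis.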
# [7] = ATG_M_61_CIS: Attagene CIS-FACTORIAL HepG2 Assay for M61 Transcription Factor (Internal Marker) (AID 2282937); settings: HepG2 Attagene CIS-FACTORIAL M61 internal marker reporter; actives raise or lower the signal
# Outline: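 HepG2 cells transiently transfected with multiplexed cis-promoter reporter units reporting endogenous transcription factor activity, measured 24 h after dosing. Reporter mRNA quantified by RT-PCR and capillary electrophoresis; bidirectional fit against DMSO baseline.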
# [8] = ATG_EGR_CIS: Attagene CIS-FACTORIAL HepG2 Assay for human Early Growth Response 1 (EGR1) (AID 2282938); settings: HepG2 Attagene CIS-FACTORIAL EGR reporter mRNA; actives raise or lower the signal
# Outline: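 HepG2 cells transiently transfected with cis-element-driven multiplexed reporter units, dosed for 24 h. EGR1-element reporter mRNA quantified by RT-PCR, 6-FAM labelling, HpaI digestion and capillary electrophoresis; bidirectional fit versus DMSO.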
# [9] = ATG_Ets_CIS: Attagene CIS-FACTORIAL HepG2 Assay for human Erythroblast Transformation Specific (ETS) (AID 2282941); settings: HepG2 ETS cis-reporter transcription, actives raise or lower the signal
# Outline: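 Multiplexed reporter transcript profiling: HepG2, 24 h treatment, total RNA to cDNA, PCR, 6-FAM labelling, HpaI cut, capillary electrophoresis. Gain- or loss-of-signal fitted against DMSO.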
# [10] = ATG_FoxO_CIS: Attagene CIS-FACTORIAL HepG2 Assay for human Forkhead box O (FoxO) (AID 2282943); settings: HepG2 Attagene cis-reporter, FoxO element, mRNA; actives raise or lower the signal
# Outline: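 24 h chemical exposure, HepG2 with transient cis-MRTU transfection. RNA extraction, oligo(dT) RT, reporter-specific PCR, primer-extension labelling, HpaI digestion, CE fragment analysis; bidirectional fit, DMSO baseline.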
# [11] = ATG_GATA_CIS: Attagene CIS-FACTORIAL HepG2 Assay for human GATA Binding Protein (AID 2282944); settings: HepG2 GATA cis-element reporter, Attagene multiplex mRNA; actives raise or lower the signal
# Outline: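 Endogenous transcription factor activity was captured through cis-promoter-driven reporters in transfected HepG2 cells. After 24 h exposure, reporter transcripts were quantified by RT-PCR with fluorescent capillary electrophoresis, and responses fitted both directions against DMSO.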
# [12] = ATG_ISRE_CIS: Attagene CIS-FACTORIAL HepG2 Assay for human Interferon Regulatory Factor 1 (IRF1) binding to an Interferon-Stimulated Response Element (ISRE) (AID 2282948); settings: HepG2 ISRE cis-reporter (Attagene), mRNA transcription readout; actives raise or lower the signal
# Outline: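 Signal reflects induction or loss of ISRE-linked reporter mRNA in transiently transfected HepG2 cells after a 24 h treatment, detected by fluorescent RT-PCR fragments on capillary electrophoresis and normalised to DMSO.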
# [13] = ATG_M_06_CIS: Attagene CIS-FACTORIAL HepG2 Assay for M06 Transcription Factor (Internal Marker) (AID 2282950); settings: HepG2 Attagene CIS-FACTORIAL M06 internal marker reporter; actives raise or lower the signal
# Outline: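 Steps: transfect HepG2 with multiplexed cis-element reporter constructs; dose chemical 24 h; extract RNA with DNase treatment; reverse-transcribe, PCR-amplify, 6-FAM label, HpaI digest; separate fragments by capillary electrophoresis. Activity fitted both directions versus DMSO.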
# [14] = ATG_MRE_CIS: Attagene CIS-FACTORIAL HepG2 Assay for human Metal Responsive Element (MRE) (AID 2282954); settings: HepG2 MRE cis-reporter transcription, Attagene multiplex; actives raise or lower the signal
# Outline: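 Cells were transfected with cis-promoter reporter transcription units, then dosed for 24 h. RNA was reverse-transcribed, amplified, fluorescently labelled and resolved by capillary electrophoresis, and activity was fitted in both directions relative to DMSO.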
# [15] = target: Paired box protein Pax-6 (Homo sapiens) (UniProt P26367); experiment: ATG_Pax6_CIS: Attagene CIS-FACTORIAL HepG2 Assay for human Paired Box 6 (PAX6) (AID 2282956); settings: HepG2 CIS-FACTORIAL PAX6 reporter transcription, RNA readout; actives raise or lower the signal
# Outline: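 Values derive from bidirectional curve fitting of reporter mRNA signal relative to DMSO. HepG2 cells bearing transfected cis-regulated MRTUs were exposed for 24 h; transcripts were read by RT-PCR and capillary electrophoresis.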
# [16] = target: Transcription factor Sp1 (Homo sapiens) (UniProt P08047); experiment: ATG_Sp1_CIS: Attagene CIS-FACTORIAL HepG2 Assay for human Specificity Protein 1 (Sp1) (AID 2282961); settings: HepG2 Sp1 cis-reporter transcription, actives raise or lower the signal
# Outline: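 HepG2 cells transiently transfected with multiplexed cis-regulated reporter constructs, chemical exposure 24 h. Reporter mRNA quantified by RT-PCR with capillary electrophoresis; bidirectional fit relative to DMSO.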
# [17] = ATG_SREBP_CIS: Attagene CIS-FACTORIAL HepG2 Assay for human Sterol Regulatory Element Binding (SREBP) (AID 2282962); settings: HepG2 Attagene cis-factorial SREBP reporter, mRNA; actives raise or lower the signal
# Outline: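 Values derive from bidirectional curve fitting with DMSO as baseline. The underlying measurement is reporter mRNA from cis-element-regulated units in transiently transfected HepG2, quantified by RT-PCR and capillary electrophoresis after 24 h exposure.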
# [18] = target: Signal transducer and activator of transcription 3 (Homo sapiens) (UniProt P40763); experiment: ATG_STAT3_CIS: Attagene CIS-FACTORIAL HepG2 Assay for human Signal Transducer and Activator of Transcription 3 (STAT3) (AID 2282963); settings: HepG2, Attagene cis-factorial STAT3 reporter transcription; actives raise or lower the signal
# Outline: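 HepG2, MRTU-transfected, 24 h dosing. RNA → RT → PCR → FAM label → HpaI → CE. Bidirectional fit vs DMSO.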
# [19] = ATG_TAL_CIS: Attagene CIS-FACTORIAL HepG2 Assay for human TAL Basal Promoter (AID 2282966); settings: HepG2 Attagene cis-factorial TAL promoter reporter; actives raise or lower the signal;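 also: background control endpoint measuring basal TAL promoter reporter mRNA not a specific factor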
# Outline: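 Basal-promoter background-control endpoint from a multiplexed HepG2 reporter panel. Cells were exposed 24 h, then reporter mRNA was read by RT-PCR/CE fluorescence and fitted in both directions relative to DMSO.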
# [20] = target: X-box-binding protein 1 (Homo sapiens) (UniProt P17861); experiment: ATG_Xbp1_CIS: Attagene CIS-FACTORIAL HepG2 Assay for human X-box Binding Protein 1 (XBP1) (AID 2282972); settings: HepG2 XBP1 cis-element reporter, Attagene multiplex; actives raise or lower the signal
# Outline: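 Human hepatoma HepG2, cis-element reporter system, 24 h treatment; mRNA quantified by RT-PCR/CE fluorescence; fit relative to DMSO.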
# Sequence of Paired box protein Pax-6 (Homo sapiens) (P26367 whole entry, looked up): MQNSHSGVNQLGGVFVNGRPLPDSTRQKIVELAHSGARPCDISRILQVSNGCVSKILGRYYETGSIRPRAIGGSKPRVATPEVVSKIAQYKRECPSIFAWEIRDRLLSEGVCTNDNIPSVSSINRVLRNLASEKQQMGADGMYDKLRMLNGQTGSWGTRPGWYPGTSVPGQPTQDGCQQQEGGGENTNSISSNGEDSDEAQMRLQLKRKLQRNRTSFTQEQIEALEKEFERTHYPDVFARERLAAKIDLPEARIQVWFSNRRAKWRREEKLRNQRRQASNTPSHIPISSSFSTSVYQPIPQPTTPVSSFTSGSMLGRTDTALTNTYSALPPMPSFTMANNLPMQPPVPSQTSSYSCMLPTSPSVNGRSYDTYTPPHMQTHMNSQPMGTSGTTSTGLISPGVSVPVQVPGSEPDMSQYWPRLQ
# Sequence of X-box-binding protein 1 (Homo sapiens) (P17861 whole entry, looked up): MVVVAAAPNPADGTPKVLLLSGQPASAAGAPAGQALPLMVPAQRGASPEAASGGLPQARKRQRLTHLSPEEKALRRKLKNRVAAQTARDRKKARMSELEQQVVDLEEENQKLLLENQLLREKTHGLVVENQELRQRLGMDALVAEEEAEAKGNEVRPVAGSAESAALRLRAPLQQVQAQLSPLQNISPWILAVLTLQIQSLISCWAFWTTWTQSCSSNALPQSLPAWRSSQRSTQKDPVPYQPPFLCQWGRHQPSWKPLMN
# Sequence of Signal transducer and activator of transcription 3 (Homo sapiens) (P40763 whole entry, looked up): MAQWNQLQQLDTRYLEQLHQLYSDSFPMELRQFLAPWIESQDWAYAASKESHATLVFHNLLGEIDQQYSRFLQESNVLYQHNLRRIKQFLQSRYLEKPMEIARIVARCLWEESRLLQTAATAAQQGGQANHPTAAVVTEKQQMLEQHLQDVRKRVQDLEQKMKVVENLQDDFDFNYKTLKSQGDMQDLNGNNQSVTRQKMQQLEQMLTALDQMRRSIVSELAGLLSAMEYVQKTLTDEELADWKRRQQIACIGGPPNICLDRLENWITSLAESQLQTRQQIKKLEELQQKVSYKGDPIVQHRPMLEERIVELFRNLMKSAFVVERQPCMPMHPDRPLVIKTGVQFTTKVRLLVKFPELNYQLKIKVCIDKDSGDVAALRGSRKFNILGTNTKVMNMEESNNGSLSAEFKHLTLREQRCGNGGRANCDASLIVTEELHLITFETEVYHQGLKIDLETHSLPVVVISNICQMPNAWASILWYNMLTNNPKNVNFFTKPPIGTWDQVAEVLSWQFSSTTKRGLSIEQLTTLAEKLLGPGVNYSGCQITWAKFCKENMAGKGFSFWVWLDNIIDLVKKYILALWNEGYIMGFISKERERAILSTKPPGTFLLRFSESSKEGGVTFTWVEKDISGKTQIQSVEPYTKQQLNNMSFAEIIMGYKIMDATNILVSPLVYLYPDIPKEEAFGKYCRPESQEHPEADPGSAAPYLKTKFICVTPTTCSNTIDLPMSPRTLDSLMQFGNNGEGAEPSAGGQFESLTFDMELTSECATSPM
# Sequence of Transcription factor Sp1 (Homo sapiens) (P08047 whole entry, looked up): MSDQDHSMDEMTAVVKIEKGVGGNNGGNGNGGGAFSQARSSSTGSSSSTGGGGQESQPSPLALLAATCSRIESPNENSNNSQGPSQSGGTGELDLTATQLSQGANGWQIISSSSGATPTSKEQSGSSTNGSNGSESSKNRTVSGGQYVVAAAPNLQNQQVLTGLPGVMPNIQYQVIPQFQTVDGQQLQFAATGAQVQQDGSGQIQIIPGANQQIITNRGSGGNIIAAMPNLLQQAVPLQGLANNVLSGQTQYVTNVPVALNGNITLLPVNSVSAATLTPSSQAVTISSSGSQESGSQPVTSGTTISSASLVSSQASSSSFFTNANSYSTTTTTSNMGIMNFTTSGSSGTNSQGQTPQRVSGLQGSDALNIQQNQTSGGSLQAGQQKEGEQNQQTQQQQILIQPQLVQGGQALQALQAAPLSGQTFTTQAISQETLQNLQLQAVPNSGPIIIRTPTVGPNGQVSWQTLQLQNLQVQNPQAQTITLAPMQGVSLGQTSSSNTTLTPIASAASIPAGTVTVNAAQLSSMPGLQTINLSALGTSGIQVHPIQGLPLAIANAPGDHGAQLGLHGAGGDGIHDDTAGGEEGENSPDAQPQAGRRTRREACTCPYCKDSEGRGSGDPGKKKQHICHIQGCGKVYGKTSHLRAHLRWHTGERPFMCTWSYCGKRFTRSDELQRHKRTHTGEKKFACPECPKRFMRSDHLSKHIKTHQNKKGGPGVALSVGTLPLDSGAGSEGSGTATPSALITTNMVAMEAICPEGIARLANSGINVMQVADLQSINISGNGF
# Sequence of CCAAT/enhancer-binding protein beta (Homo sapiens) (P17676 whole entry, looked up, the tested form may be a part): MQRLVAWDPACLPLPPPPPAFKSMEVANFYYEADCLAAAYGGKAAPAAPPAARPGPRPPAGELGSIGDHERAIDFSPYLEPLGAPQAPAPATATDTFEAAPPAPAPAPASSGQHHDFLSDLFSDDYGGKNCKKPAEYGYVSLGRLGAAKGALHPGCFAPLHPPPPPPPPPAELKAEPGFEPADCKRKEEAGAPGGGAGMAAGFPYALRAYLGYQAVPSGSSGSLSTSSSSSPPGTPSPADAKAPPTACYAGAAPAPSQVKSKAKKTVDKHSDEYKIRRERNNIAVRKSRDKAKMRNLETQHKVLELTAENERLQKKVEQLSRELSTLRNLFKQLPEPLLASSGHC
compound,measurement,setting,value
CCCCCCC1CCC(=O)O1 (stereo not given),outcome,[1],inactive
same,outcome,[2],inactive
same,outcome,[3],inactive
same,outcome,[4],inactive
same,outcome,[5],inactive
same,outcome,[6],inactive
same,outcome,[7],inactive
same,outcome,[8],inactive
same,outcome,[9],inactive
same,outcome,[10],inactive
same,outcome,[11],inactive
same,outcome,[12],inactive
same,outcome,[13],inactive
same,outcome,[14],inactive
same,outcome,[15],inactive
same,outcome,[16],inactive
same,outcome,[17],inactive
same,outcome,[18],inactive
same,outcome,[19],inactive
same,outcome,[20],inactive
COC(OC)C(C)c1ccccc1 (stereo not given),outcome,[1],inactive
same,outcome,[2],inactive
same,outcome,[3],inactive
same,outcome,[4],inactive
same,outcome,[5],inactive
same,outcome,[6],inactive
same,outcome,[7],inactive
same,outcome,[8],inactive
same,outcome,[9],inactive
same,outcome,[10],inactive
same,outcome,[11],inactive
same,outcome,[12],inactive
same,outcome,[13],inactive
same,outcome,[14],inactive
same,outcome,[15],inactive
same,outcome,[16],inactive
same,outcome,[17],inactive
same,outcome,[18],inactive
same,outcome,[19],inactive
same,outcome,[20],inactive
c1ccc(CNc2ncnc3nc[nH]c23)cc1,outcome,[1],inactive
same,outcome,[2],inactive
same,outcome,[3],inactive
same,outcome,[4],inactive
same,outcome,[5],inactive
same,outcome,[6],inactive
same,outcome,[7],inactive
same,outcome,[8],inactive
same,outcome,[9],inactive
same,outcome,[10],inactive
same,outcome,[11],inactive
same,outcome,[12],inactive
same,outcome,[13],inactive
same,outcome,[14],inactive
same,outcome,[15],inactive
same,outcome,[16],inactive
same,outcome,[17],inactive
same,outcome,[18],inactive
same,outcome,[19],inactive
same,outcome,[20],inactive
Sc1nc2ccccc2s1,outcome,[1],inactive
same,outcome,[2],inactive
same,outcome,[3],inactive
same,outcome,[4],inactive
same,outcome,[5],inactive
same,outcome,[6],inactive
same,outcome,[7],inactive
same,outcome,[8],inactive
same,outcome,[9],inactive
same,outcome,[10],inactive
same,outcome,[11],inactive
same,outcome,[12],inactive
same,outcome,[13],inactive
same,outcome,[14],inactive
same,outcome,[15],inactive
same,outcome,[16],inactive
same,outcome,[17],inactive
same,outcome,[18],inactive
same,outcome,[19],inactive
same,outcome,[20],inactive
CCCCCCC(O)CCCCCCCCCCC(=O)OC (stereo not given),outcome,[1],inactive
same,outcome,[2],inactive
same,outcome,[3],inactive
same,outcome,[4],inactive
same,outcome,[5],inactive
same,outcome,[6],inactive
same,outcome,[7],inactive
same,outcome,[8],inactive
same,outcome,[9],inactive
same,outcome,[10],inactive
same,outcome,[11],inactive
same,outcome,[12],inactive
same,outcome,[13],inactive
same,outcome,[14],inactive
same,outcome,[15],inactive
same,outcome,[16],inactive
same,outcome,[17],inactive
same,outcome,[18],inactive
same,outcome,[19],inactive
same,outcome,[20],inactive
O=C1CCCCCCCCCCCCCC1,outcome,[1],inactive
same,outcome,[2],inactive
same,AC50,[3],44.6 µM (active)
same,outcome,[4],inactive
same,outcome,[5],inactive
same,outcome,[6],inactive
same,outcome,[7],inactive
same,outcome,[8],inactive
same,outcome,[9],inactive
same,outcome,[10],inactive
same,outcome,[11],inactive
same,outcome,[12],inactive
same,outcome,[13],inactive
same,outcome,[14],inactive
same,outcome,[15],inactive
same,AC50,[16],47.6 µM (active)
same,outcome,[17],inactive
same,outcome,[18],inactive
same,outcome,[19],inactive
same,outcome,[20],inactive
O=[N+]([O-])c1ccccc1C(F)(F)F,outcome,[1],inactive
same,outcome,[2],inactive
same,outcome,[3],inactive
same,outcome,[4],inactive
same,outcome,[5],inactive
same,outcome,[6],inactive
same,outcome,[7],inactive
same,outcome,[8],inactive
same,outcome,[9],inactive
same,outcome,[10],inactive
same,outcome,[11],inactive
same,outcome,[12],inactive
same,outcome,[13],inactive
same,outcome,[14],inactive
same,outcome,[15],inactive
same,outcome,[16],inactive
same,outcome,[17],inactive
same,outcome,[18],inactive
same,outcome,[19],inactive
same,outcome,[20],inactive
